Values without a mark were called inactive. Active and inactive are the calls of the source. Calls come from the whole dose curve; as a rule, active = well fitted activation curve with a large enough effect; inconclusive = small, poorly fitted or top-dose-only effect; inactive = no such curve, though single readings can be large or run the other way.
assay: Confirmatory qHTS for Identification of Small Molecule Activators of Huntingtin-Antisense Promoter Activity; conditions: HEK293 HTT-AS promoter firefly luciferase reporter, 24 h; series mostly up to 57.5 µM; activity change, positive = activation: at the top concentration
In short: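 Activity normalized between vehicle control (0%) and zero RLU (-100%) from firefly luminescence (Dual-Glo). Compounds, up to 57.5 uM final, incubated 24 h at 37C on HEK293 reporter cells plated 24 h earlier.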
Potency is the fitted concentration of half-maximal effect.

SMILES	activity change, positive = activation	Potency
COc1ccc(Cl)cc1C1CC(=O)Nc2cc3c(cc21)OCCO3 (centres undefined)	-63.7%	
CC(C)(C)C(=O)NCCc1nc2ccccc2n1CCCCOc1ccccc1	-29.6%	
Cc1ccc(C)c(NC(=O)Cn2c(=O)oc3cc(S(=O)(=O)NCc4ccccc4)ccc32)c1	-38.1%	
CCCN(c1ccccc1CC)S(=O)(=O)c1ccc2c(c1)CC(C)N2C(=O)C1CC1 (centres undefined)	-79.9%	
COc1ccc(C2(CNC(=O)C(=O)Nc3cccc(C(F)(F)F)c3)CCCC2)cc1OC	-9.16%	
Cc1ccc(CCNC(=O)C(C)n2nc(C)c3c(C)n(-c4ccc(C)cc4)nc3c2=O)cc1 (centres undefined)	-81.1%	
COc1ccc(CNC(=O)c2ccc3c(c2)CCN3S(=O)(=O)c2ccc(Cl)cc2)cc1	-23.1%	
COc1ccc(CNC(=O)c2cccc(N3CCCS3(=O)=O)c2)cc1OC	-95.9%	
COc1ccccc1CNC(=O)Cn1c(=O)oc2cc(S(=O)(=O)N3CCC(C)CC3)ccc21	-39.5%	
CC(C)c1ccc(CNC(=O)c2ccc(N3CCCC3)c(NC(=O)NCc3ccccc3)c2)cc1	-89.4%	
Cc1cccc(C)c1NC(=O)c1ccc2nc(CCc3ccccc3)oc2c1	-26.4%	
CCOc1ccc(-c2nc(CSCC(=O)NCCc3ccccc3)c(C)o2)cc1	-47.2%	
CCc1ccc(CNC(=O)c2cc3cc(S(=O)(=O)N4CCCCC4)ccc3n2C)cc1	-28.2%	
O=S(=O)(NCc1ccc(F)cc1)c1ccc(N2CCCCS2(=O)=O)cc1	-83.7%	
CCOc1ccc(CCNC(=O)c2sc3ncccc3c2-n2c(C)ccc2C)cc1	-65.6%	
COc1ccccc1N=c1scc(-c2ccc(S(=O)(=O)N3CCCC3)cc2)n1C	-78%	
Cc1ccccc1CN1c2ccccc2-c2nc(SCC(=O)Nc3cc(F)ccc3F)ncc2S1(=O)=O	-31%	
Cc1ccc(C(C)C)c(OCCn2cc(C(=O)c3ccco3)c3ccccc32)c1	-25.9%	
Cc1c(Cl)cccc1-n1ncc(C(=O)Nc2ccc(F)cc2F)c1C1CCN(C(=O)OC(C)(C)C)CC1	-27.8%	
Cc1ccc(Cl)cc1N1CCN(C(=O)c2cnc(N3CCOCC3)c3ccccc23)CC1	-34.6%	

SMILES	activity change, positive = activation	Potency
O=C(c1ccc2c(c1)N(Cc1ccccc1)C(=O)c1ccccc1S2(=O)=O)N1CCCCCC1	-30.5%	
CCCc1ccc(C2Sc3ccccc3NC3=C2C(=O)c2ccccc23)cc1 (centres undefined)	-72.4%	
O=C(Nc1ccc(F)c(Cl)c1)C1CCN(S(=O)(=O)c2ccc3c(c2)CCCN3C(=O)C2CCC2)CC1	-22.8%	
COC(=O)c1c(C)oc2ccc(N(C(=O)c3ccncc3)S(=O)(=O)c3ccc(Br)cc3)cc12	-95%	
COc1cc(NC(=O)Cn2c(=O)oc3cc(S(=O)(=O)N4CCCCCC4)ccc32)cc(OC)c1	-39.7%	
Cc1ccccc1C(=O)Nc1sc2c(c1C(=O)O)CCC(C(C)(C)C)C2 (centres undefined)	-32.5%	
COc1cccc(C(=O)Nc2ccc(S(=O)(=O)N(Cc3ccccc3)c3ccccc3)cc2)c1	-26.8%	
Cc1ccc(NCc2cccn2-c2nnc(N3CCC(C(=O)NC(C)C)CC3)s2)cc1	-33.6%	
CCCCC(CC)CNC(=O)Cc1ccc(-n2c(=O)[nH]c3ccccc3c2=O)cc1 (centres undefined)	-28.7%	
CCOC(=O)C1=C(CN2CCN(c3ccc(C)cc3C)CC2)NC(=O)NC1c1ccc(OC)cc1 (centres undefined)	-91.2%	
O=C(CCn1cnc2onc(-c3ccc(F)cc3)c2c1=O)Nc1ccc(F)c(Cl)c1	-93.5%	
CN(C)c1ccc(Nc2nc(N)n(C(=O)c3c(F)cccc3F)n2)cc1		30.1 µM (active)
Cc1cccc(Cn2c(SCc3ccc(C(=O)N4CCCCCC4)cc3)nc3ccncc32)c1	-47.9%	
CCOc1ccc(S(=O)(=O)N(C(=O)c2ccncc2)c2ccc3oc(C)c(C(=O)OC)c3c2)cc1	-93.4%	
COc1ccc(CCNC(=O)c2ccc3c(c2)CCN3S(=O)(=O)c2ccc(C)cc2)cc1OC	-25.9%	
COc1ccc(-c2noc(N3CCN(c4ccc(C)cc4)C(C)C3)n2)cc1OC (centres undefined)	-35.1%	
COc1ccc(-c2nc(N3CCOCC3)c3sc(CN(C)c4ncc(C(=O)NO)cn4)cc3n2)cn1	2.64%	
Cc1ccc(-c2ncn(-c3ccc(Nc4nccc(-c5cccc(N6CCOCC6)c5)n4)cc3)n2)cn1	-91.3% [at 115 µM]	
Cc1nc(-c2ccc(F)cc2)sc1CCNC(=O)c1ccc(C(C)(C)C)cc1	-10%	

Source: PubChem BioAssay AID1508622 (National Center for Advancing Translational Sciences (NCATS), 2021)
